Data taken from the supplement of paper PMC6992640.
± gives the standard deviation of the averaged measurements.

Legend:
Assay in all cases: cell viability (% of vehicle); higher = less cytotoxic
Conditions in all cases: 10 µM; 72 h
HCI01 = tested on: HCI01 (cells of a triple-negative basal-like breast cancer xenograft)
HCI03 = tested on: HCI03 (cells of an ER-positive luminal breast cancer xenograft)
HCI09 = tested on: HCI09 (cells of a triple-negative luminal androgen receptor type breast cancer xenograft)
HCI11 = tested on: HCI11 (cells of an ER-positive luminal breast cancer xenograft)
HCI13 = tested on: HCI13 (cells of an ER-positive luminal breast cancer xenograft)
HCI16 = tested on: HCI16 (cells of a triple-negative basal-like breast cancer xenograft)
UCD52 = tested on: UCD52 (cells of a triple-negative basal-like breast cancer xenograft)
WHIM2 = tested on: WHIM2 (cells of a triple-negative basal-like breast cancer xenograft)
WHIM30 = tested on: WHIM30 (cells of a triple-negative basal-like breast cancer xenograft)
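Also: PDX cells carrying CMV promoter-driven luciferase, viability read as total photon flux per second by IVIS imaging following D-luciferin, vehicle control 0.1% DMSO.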

Row | SMILES | cell viability (HCI01) | cell viability (HCI03) | cell viability (HCI09) | cell viability (HCI11) | cell viability (HCI13) | cell viability (HCI16) | cell viability (UCD52) | cell viability (WHIM2) | cell viability (WHIM30)
1 | CCCC(NC(C)C(=O)N1C(C(=O)O)CC2CCCCC21)C(=O)OCC (configuration not stated) [Perindopril] | 110.1 ± 0.73 | 111 | 131 ± 35 | 111 | 134 ± 4.2 | 94.2 | 103 ± 2.7 | 102 ± 5.3 | 101 ± 2.5
2 | OCCOc1ccc(C(=C(CCCl)c2ccccc2)c2ccccc2)cc1 [Ospemifene] | 117 ± 33 | 139 | 99.6 ± 30 | 106 | 91 ± 2.3 | 146 | 86.3 ± 1.5 | 78.5 ± 5.9 | 148 ± 10
3 | CN(C)CCCOc1nn(Cc2ccccc2)c2ccccc12.Cl [Benzydamine HCl] | 171 ± 76 | 85.4 | 79 ± 16 | 104 | 66.2 ± 11 | 163 | 100.3 ± 0.44 | 116 ± 6.4 | 123 ± 18
4 | CC(=O)OC1(C(C)=O)CCC2C3CC(C)C4=CC(=O)CCC4(C)C3CCC21C (configuration not stated) [Medroxyprogesterone acetate] | 122 ± 12 | 114 | 98.5 ± 53 | 78.4 | 152 ± 16 | 177 | 95 ± 3.6 | 87.8 ± 5.8 | 184 ± 9.5
5 | COc1cc(Nc2nc3ccccc3nc2NS(=O)(=O)c2ccc(NC(=O)c3ccc(C)c(OC)c3)cc2)cc(OC)c1 | 86.4 ± 4.2 | 102 | 49.675 ± 0.011 | 86.9 | 66.9 ± 17 | 94.9 | 84.5 ± 8.2 | 54.3 ± 12 | 88.5 ± 24
6 | NS(=O)(=O)NCC/N=C1\NON\C1=C(\N=O)Nc1ccc(F)c(Br)c1 | 105 ± 6.8 | 99 | 35 ± 8.5 | 96.4 | 66.5 ± 1.4 | 112 | 57.5 ± 3.6 | 88.9 ± 9.7 | 96.2 ± 6
7 | CC(C)Cc1ccc(C(C)C(=O)O)cc1 (configuration not stated) [Ibuprofen] | 124 ± 28 | 115 | 110 ± 24 | 104 | 133 ± 7.1 | 90.2 | 88.9 ± 4.3 | 102 ± 13 | 104 ± 4.4
8 | CN(C)c1cc(NC(=O)CNC(C)(C)C)c(O)c2c1CC1CC3C(N(C)C)C(=O)C(C(N)=O)=C(O)C3(O)C(=O)C1=C2O (configuration not stated) [Tigecycline] | 80 ± 10 | 121 | 95.8 ± 8.5 | 81.9 | 129 ± 23 | 120 | 96.7 ± 21 | 102 ± 22 | 129 ± 8.6
9 | Cc1nc2n(c(=O)c1CCN1CCC(c3noc4cc(F)ccc34)CC1)CCCC2O (configuration not stated) [Paliperidone] | 106 ± 11 | 172 | 94.6 ± 17 | 86.3 | 117 ± 4 | 113 | 113 ± 7.6 | 135 ± 24 | 127 ± 4.2
10 | CN1C2=CC(=O)C(=NNC(N)=O)C=C2CC1S(=O)(=O)[O-].[Na+] (configuration not stated) [Carbazochrome sodium sulfonate (AC-17)] | 99.8 ± 0.3 | 129 | 105.4 ± 0.44 | 94.6 | 81 ± 18 | 124 | 99 ± 19 | 99.4 ± 21 | 134 ± 9.7
11 | CCN1CCCC1CNC(=O)c1cc(S(=O)(=O)CC)c(N)cc1OC (configuration not stated) [Amisulpride] | 189 ± 32 | 126 | 108 ± 14 | 100 | 82.7 ± 0.84 | 159 | 116 ± 15 | 122 ± 4 | 139 ± 2.1
12 | CC(C(=O)O)c1ccc(C(=O)c2cccs2)cc1 (configuration not stated) [Suprofen] | 116 ± 29 | 133 | 97.9 ± 4 | 69.5 | 114 ± 7.9 | 125 | 102.3 ± 0.22 | 107 ± 3.9 | 100 ± 15
13 | CC(=O)N1CCN(c2ccc(OCC3COC(Cn4ccnc4)(c4ccc(Cl)cc4Cl)O3)cc2)CC1 (single isomer, unassigned; (+)) [(+)-Ketoconazole] | 151 ± 55 | 119 | 29.5 ± 5.5 | 87.9 | 98.9 ± 9.7 | 103 | 44.6 ± 2.7 | 134 ± 9.5 | 94.8 ± 11
14 | CO[C@H]1O[C@@H]2OC3(C)CC[C@H]4[C@H](C)CC[C@@H]([C@H]1C)[C@@]24OO3 [Artemether] | 116 ± 31 | 121 | 94.4 ± 26 | 102 | 95.8 ± 0.62 | 106 | 97.88 ± 0.13 | 97.7 ± 8.3 | 75.18 ± 0.081
15 | Nc1nc(N)nc(-c2cc(Cl)ccc2Cl)n1 [Irsogladine] | 92.7 ± 5.9 | 113 | 91.9 ± 16 | 89.7 | 102 ± 18 | 108 | 107 ± 4.4 | 114 ± 4.4 | 76.4 ± 4.1
16 | NCCCC(O)(P(=O)([O-])O)P(=O)(O)O.[Na+] [Alendronate sodium] | 102 ± 7.7 | 111 | 95.1 ± 18 | 97.3 | 97.6 ± 3.9 | 97.1 | 79 ± 5.8 | 93.7 ± 13 | 116 ± 8.4
17 | CCCCCCCCCCCC(CC1OC(=O)C1CCCCCC)OC(=O)C(CC(C)C)NC=O (configuration not stated) [Orlistat] | 126.7 ± 0.42 | 122 | 123 ± 42 | 110 | 97.6 ± 13 | 81.3 | 76.1 ± 1 | 79.1 ± 21 | 123 ± 6.8
18 | COc1ccc(CC2c3cc(OC)c(OC)cc3CC[N+]2(C)CCC(=O)OCCCCCOC(=O)CC[N+]2(C)CCc3cc(OC)c(OC)cc3C2Cc2ccc(OC)c(OC)c2)cc1OC.O=S(=O)([O-])c1ccccc1.O=S(=O)([O-])c1ccccc1 (configuration not stated) [Atracurium Besylate] | 187 ± 100 | 110 | 87.1 ± 58 | 81 | 80.1 ± 19 | 145 | 126 ± 2.7 | 71.5 ± 12 | 97.1 ± 7
19 | OC(Cn1cncn1)(Cn1cncn1)c1ccc(F)cc1F [Fluconazole hydrate] | 116 ± 7.6 | 109 | 99.4 ± 25 | 89.7 | 138 ± 7.4 | 101 | 93.5 ± 5.6 | 99.1 ± 9.9 | 127 ± 21

Row | SMILES | cell viability (HCI01) | cell viability (HCI03) | cell viability (HCI09) | cell viability (HCI11) | cell viability (HCI13) | cell viability (HCI16) | cell viability (UCD52) | cell viability (WHIM2) | cell viability (WHIM30)
20 | CN(C)C(=O)c1cc2cnc(Nc3ccc(N4CCNCC4)cn3)nc2n1C1CCCC1 | 109 ± 4.3 | 135 | 114 ± 30 | 138 | 126 ± 13 | 91.7 | 148 ± 8.1 | 108 ± 13 | 130 ± 9.5
21 | CC12CC3CC(C)(C1)CC(N)(C3)C2.Cl [Memantine hydrochloride] | 88.8 ± 14 | 146 | 104 ± 13 | 99.3 | 116 ± 3.6 | 98.2 | 92.37 ± 0.13 | 88.1 ± 15 | 156 ± 21
22 | NC(=O)N1c2ccccc2C=Cc2ccccc21 [Carbamazepine] | 107 ± 2.9 | 103 | 94.3 ± 32 | 106 | 91.8 ± 1.1 | 99.6 | 85.8 ± 4.4 | 75.2 ± 22 | 98.8 ± 4.5
23 | COC1=CC=C(/C(C2=CC=C(OC)C=C2)=C(Cl)/C3=CC=C(OC)C=C3)C=C1 [Chlorotrianisene] | 85.2 ± 4.9 | 125 | 86.2 ± 23 | 101 | 76.3 ± 15 | 95.5 | 89.8 ± 13 | 95 ± 1.6 | 96.58 ± 0.32
24 | CCCc1nn(C)c2c(=O)nc(-c3cc(S(=O)(=O)N4CCN(C)CC4)ccc3OCC)[nH]c12.O=C(O)CC(O)(CC(=O)O)C(=O)O [Sildenafil Citrate] | 116 ± 2.8 | 144 | 96 ± 15 | 118 | 130 ± 23 | 94.4 | 88.2 ± 4 | 83.8 ± 4.8 | 53.9 ± 10
25 | COC(=O)CCc1ccc(OCC(O)CNC(C)C)cc1.Cl (configuration not stated) [Esmolol HCl] | 133 ± 46 | 121 | 96.2 ± 1.9 | 95.3 | 96.8 ± 12 | 122 | 105 ± 18 | 108 ± 17 | 113 ± 2.2
26 | CN(C)CCOC(c1ccccc1)c1ccccc1.Cl [Diphenhydramine HCl] | 109 ± 18 | 123 | 87 ± 2.5 | 90.8 | 74 ± 3.2 | 118 | 84.2 ± 6.5 | 107 ± 32 | 116 ± 28
27 | NC(=O)Cc1cccc(C(=O)c2ccccc2)c1N [Nepafenac] | 117 ± 21 | 101 | 94.6 ± 3.9 | 95.4 | 84.1 ± 5.7 | 94.2 | 104 ± 1.5 | 159 ± 69 | 136 ± 14
28 | Cl.Clc1ccc2nsnc2c1NC1=NCCN1 [Tizanidine HCl] | 115 ± 7.6 | 125 | 95.5 ± 43 | 102 | 125 ± 25 | 100 | 84.3 ± 0.65 | 88.3 ± 14 | 117 ± 20
29 | CC(=O)O.CC(O)C(CO)NC(=O)C1CSSCC(NC(=O)C(N)Cc2ccccc2)C(=O)NC(Cc2ccccc2)C(=O)NC(Cc2c[nH]c3ccccc23)C(=O)NC(CCCCN)C(=O)NC(C(C)O)C(=O)N1 (configuration not stated) [Octreotide acetate] | 86.6 ± 6.2 | 135 | 87.9 ± 14 | 95.4 | 87.9 ± 3.6 | 90.1 | 84.3 ± 9.8 | 86.9 ± 20 | 102 ± 15
30 | CCOC(=O)c1ccc(C#Cc2ccc3c(c2)C(C)(C)CCS3)nc1 [Tazarotene] | 141 ± 48 | 108 | 127 ± 22 | 113 | 184 ± 8.9 | 97.9 | 104 ± 16 | 123 ± 1.6 | 188 ± 10
31 | C=C1c2cccc(O)c2C(O)=C2C(=O)C3(O)C(O)=C(C(N)=O)C(=O)C(N(C)C)C3C(O)C12.Cl (configuration not stated) [Methacycline HCl] | 114 ± 4.2 | 128 | 104 ± 5.9 | 81.8 | 140 ± 12 | 158 | 111 ± 5.5 | 94.3 ± 2 | 121 ± 2.4
32 | CC(=O)O.C[C@H](N)C(=O)O.NCCCC[C@H](N)C(=O)O.N[C@@H](CCC(=O)O)C(=O)O.N[C@@H](Cc1ccc(O)cc1)C(=O)O [glatiramer acetate] | 94.3 ± 13 | 136 | 108 ± 11 | 108 | 171 ± 16 | 125 | 118 ± 10 | 95.9 ± 38 | 145 ± 6.9
33 | O=C1c2ccccc2C(=O)C1c1ccccc1 [Phenindione] | 127 ± 33 | 142 | 104 ± 5.7 | 94.7 | 92.6 ± 26 | 114 | 104 ± 7.3 | 124 ± 13 | 159 ± 35
34 | O=c1cc(O)c(Cl)c[nH]1 [Gimeracil] | 96.4 ± 1.7 | 131 | 94 ± 19 | 112 | 123 ± 14 | 91 | 87.8 ± 3.9 | 102 ± 15 | 101 ± 17
35 | CC1=C(C(=O)O)N2C(=O)C(NC(=O)C(N)c3ccccc3)C2SC1 (configuration not stated) [Cephalexin] | 135 ± 38 | 122 | 86.6 ± 21 | 101 | 76.3 ± 2.8 | 113 | 114.8 ± 0.94 | 118 ± 12 | 111 ± 5.6
36 | Cc1cn(-c2cc(/N=C(\O)c3ccc(C)c(Nc4nccc(-c5cnccn5)n4)c3)cc(C(F)(F)F)c2)cn1 [Radotinib(IY-5511)] | 89.5 ± 3.2 | 142 | 92.6 ± 13 | 92.9 | 80.9 ± 9.7 | 107 | 102 ± 10 | 100 ± 12 | 104 ± 27
37 | Cn1c(=O)cc(N2CCCC(N)C2)n(Cc2ccccc2C#N)c1=O (configuration not stated) [Alogliptin (SYR-322)] | 118 ± 5.8 | 112 | 89.5 ± 8.9 | 112 | 115 ± 26 | 113 | 108.86 ± 0.059 | 114 ± 9.2 | 117 ± 6.7
38 | COc1ccnc(C[S+]([O-])c2nc3cc(OC(F)F)ccc3[nH]2)c1OC (configuration not stated) [Pantoprazole] | 123 ± 15 | 133 | 102 ± 2.6 | 103 | 97.1 ± 2.1 | 108 | 130 ± 5.1 | 100 ± 7.9 | 130 ± 7.3
